Source: PubChem BioAssay
Shiga inhibitor: blocks Shiga toxin action in Vero cells; Vero cells, Shiga toxin protein synthesis inhibition reporter; inhibition, % at 38.7 µM; 9.2% of 290,000 active; in the data active = inhibition mostly above about 28%, no sharp cut-off; inactive = mostly below about 43%; also: 0% is about no effect
Pf growth 96h: inhibits malaria parasite growth, 96 h | Potency, µM (highest dose often 28.7 µM), without a hit: at the highest dose activity change, negative = inhibition, most hits filed as inhibitors | AID 504834 | 6.9% of 320,000 active | P. falciparum luciferase reporter growth, 96 h; also: potency is read from the fitted curve at half-maximal effect; % is scaled to controls: 0 for no effect and ±100 for the full control effect
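Two parasite generations (96 h, 37 C, 5% CO2) of compound exposure in infected erythrocytes (0.05% parasitemia, 2% hematocrit). Luciferase-reporter P. falciparum; decreased luminescence indicates inhibited growth, aimed at apicoplast-acting delayed death.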
CHX counter: counter-screen for Shiga toxin inhibitors: cycloheximide protein synthesis inhibition | 12% of 300,000 active | max response, % | cell reporter, cycloheximide protein synthesis inhibition counterscreen; in the data active = max response mostly above about 13%, no sharp cut-off; inactive = mostly below about 14%; also: read at 38.3 µM for the half of the compounds with a filed dose; 0% is about no effect
SARS PLP yeast: SARS-CoV PLP inhibition in yeast | S. cerevisiae expressing SARS-CoV PLpro, growth rescue | Potency, µM (series often up to 32.9 µM), inactives show top-dose activity, positive = growth rescue, actives largely listed as activators | 0.19% of 330,000 active | AID 485353; calls by dose curve; also: potency is read from the fitted curve at half-maximal effect; 0% is about no effect; nearly all actives have a fitted effect of over 55% in size
Pf growth 48h: inhibits P. falciparum growth in the first generation, 48 h. AID 504832. 5.9% of 310,000 active. P. falciparum luciferase growth in erythrocytes, 48 h. Potency, µM (doses to about 28.7 µM), for the others: at the top dose activity change, negative = inhibition, hits mostly inhibitors; also: potency is read from the fitted curve at half-maximal effect; % is scaled to controls: 0 for no effect and ±100 for the full control effect
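Luminescence readout; reporter = integrated firefly luciferase in P. falciparum. RBC culture at 2% hematocrit, 0.1% parasitemia final, 37 C/5% CO2; decreased signal taken as growth inhibition.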
NS1 inh: blocks influenza NS1 protein function; Potency, µM (titrated, usually from 46.1 µM), for the others: at the top dose activity, positive = more growth; 0.4% of 270,000 active; AID 2326; calls by dose curve; also: potency is read from the fitted curve at half-maximal effect; actives are rising curves; nearly all actives have a fitted effect of over 50% in size
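Read-out: OD600 growth recovery of NS1-expressing budding yeast. Cells grown overnight at 30C in -URA glucose medium, washed, resuspended and diluted 1:100 in 2% galactose assay medium, pH 6.0. Same strain lacking NS1 served as positive control.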
An asterisk follows results filed as active. Only some compounds are listed: those with a hit (about 21% of all), similar ones and a draw of the others. Unless noted, calls follow the shape of the dose curve; as a rule, active = well fitted inhibition curve with a large enough effect; inconclusive = small, poorly fitted or top-dose-only effect, or another doubt; inactive = no such curve, though single readings can be large or run the other way.

For O=C1c2ccccc2S(=O)(=O)N1Cc1nnc(-c2ccccc2Br)o1 the results were Shiga inhibitor 5, Pf growth 96h 11%, CHX counter 12, SARS PLP yeast -18%, Pf growth 48h 15% and NS1 inh -17%.
For Cn1c(=O)[nH]c(=O)c2c1nc([N+](=O)[O-])n2Cc1ccccc1 the results were Shiga inhibitor -11, Pf growth 96h 13µM*, CHX counter 2, SARS PLP yeast -2%, Pf growth 48h 7.4µM* and NS1 inh -5%.
Clc1ccc(-c2nc3n(n2)Cc2ccccc2-3)cc1 was read as Shiga inhibitor 118*, Pf growth 96h inactive, CHX counter 66*, SARS PLP yeast -6%, Pf growth 48h inactive and NS1 inh -2%.
For Cc1ccc(C(=O)Nc2ccc(C(=O)OCc3cc(=O)n4ccsc4n3)cc2)cc1 the results were Pf growth 96h inconclusive, SARS PLP yeast -1% and Pf growth 48h -20%.
`CC(C)C[C@H](NC(=O)[C@H](CCCCN)NC(=O)CNC(=O)[C@H](CC(C)C)NC(=O)[C@@H](NC(=O)[C@@H]1CSSC[C@H](N)C(=O)N[C@@H](CO)C(=O)N[C@@H](CC(N)=O)C(=O)N[C@@H](CC(C)C)C(=O)N[C@@H](CO)C(=O)N[C@@H]([C@@H](C)O)C(=O)N1)C(C)C)C(=O)N[C@@H](CO)C(=O)N[C@@H](CCC(N)=O)C(=O)N[C@@H](CCC(=O)O)C(=O)N[C@@H](CC(C)C)C(=O)N[C@@H](Cc1cnc[nH]1)C(=O)N[C@@H](CCCCN)C(=O)N[C@@H](CC(C)C)C(=O)N[C@@H](CCC(N)=O)C(=O)N[C@H](C(=O)N[C@@H](Cc1ccc(O)cc1)C(=O)N1CCC[C@H]1C(=O)N[C@@H](CCCNC(=N)N)C(=O)N[C@H](C(=O)N[C@@H](CC(N)=O)C(=O)N[C@H](C(=O)NCC(=O)N[C@@H](CO)C(=O)NCC(=O)N[C@H](C(=O)N1CCC[C@H]1C(N)=O)[C@@H](C)O)[C@@H](C)O)[C@@H](C)O)[C@@H](C)O` gave Shiga inhibitor -6 and CHX counter -8.
`CCc1ccc(NC(=O)NCCCN2CCCC2=O)cc1` gave Shiga inhibitor 31*, Pf growth 96h 35%, CHX counter 28*, SARS PLP yeast 8%, Pf growth 48h 38% and NS1 inh 5%.
Cc1ccccc1-c1nc(C#N)c(N2CCC(C)CC2)o1 was read as Shiga inhibitor 46*, Pf growth 96h 57%, CHX counter 24*, SARS PLP yeast -5%, Pf growth 48h 39% and NS1 inh -3%.
Screening O=C(CSc1nnc(CNC(=O)c2ccco2)o1)Nc1ccccc1 returned Shiga inhibitor -7, Pf growth 96h 26%, CHX counter -6, SARS PLP yeast -3% and Pf growth 48h 13%.
CCOc1ccc(S(=O)(=O)NCC(=O)NC2CCCCC2)cc1 was read as Pf growth 96h inconclusive, SARS PLP yeast 1% and Pf growth 48h -25%.
Screening C/C(=N\Nc1nc(N2CCOCC2)nc(N2CCOCC2)n1)c1cccc([N+](=O)[O-])c1 returned Shiga inhibitor -2, Pf growth 96h 9%, CHX counter -2, SARS PLP yeast -1% and Pf growth 48h 10µM*.
Cc1ccccc1C(=O)N1CCC(C(=O)N2CCN(S(=O)(=O)c3ccccc3F)CC2)CC1 was read as Shiga inhibitor -42, Pf growth 96h -14%, CHX counter -1, SARS PLP yeast -2%, Pf growth 48h -3% and NS1 inh 3%.
`O=C(O)/C=C\C(=O)Nc1ccc2c(c1)-c1ccccc1C2` gave NS1 inh 0%.
CC(C)c1ccc(-n2cnn(-c3ncccc3[N+](=O)[O-])c2=O)cc1 was read as Shiga inhibitor 77*, Pf growth 96h 251%, CHX counter 34*, SARS PLP yeast -2%, Pf growth 48h 122% and NS1 inh -4%.
Screening C/C(=N\NC(=O)Cn1cc([N+](=O)[O-])cn1)c1ccco1 returned Shiga inhibitor 22, Pf growth 96h 23%, CHX counter -3, SARS PLP yeast 1%, Pf growth 48h 13% and NS1 inh 1%.
For S=C(NCC1CCCO1)NC1CCCC1 (stereo not given) the results were Shiga inhibitor -4, Pf growth 96h 0%, CHX counter -2, SARS PLP yeast -1% and Pf growth 48h 2%.
Screening C(=C\c1nc(-c2ccccc2)no1)/c1ccccc1 returned Shiga inhibitor 48*, Pf growth 96h inconclusive, CHX counter 30*, SARS PLP yeast 7%, Pf growth 48h 290% and NS1 inh -5%.
For CCN(CC)c1ccc(CNc2ccc3c(c2)ncn3CC)cc1 the results were Shiga inhibitor 17, Pf growth 96h -19%, CHX counter 12, SARS PLP yeast 2%, Pf growth 48h 9% and NS1 inh 3%.
`CCOc1ccc(/C=C2\CCC(C3CCCC3)C2=O)cc1` (stereo not given) gave Shiga inhibitor 21, Pf growth 96h 4%, CHX counter 22*, SARS PLP yeast 1%, Pf growth 48h 145% and NS1 inh 2%.
Screening O=C(OCc1cc([N+](=O)[O-])cc2c1OCOC2)c1ccc2ccccc2n1 returned Shiga inhibitor 2, Pf growth 96h 7%, CHX counter 6, SARS PLP yeast -1% and Pf growth 48h 5%.
Cc1csc(NC(=O)CCCNC(=O)c2ccc(Cl)cc2)n1 was read as Pf growth 96h -24%, SARS PLP yeast 2% and Pf growth 48h inconclusive.
Screening COc1c(C)cc(C(=O)C2CCCN(S(=O)(=O)N(C)C)C2)cc1C (stereo not given) returned Pf growth 96h 2.9µM*, CHX counter 4, SARS PLP yeast 1%, Pf growth 48h -15% and NS1 inh -10%.
Cc1ccc(C2=NS(=O)(=O)N(C)C(C(=O)NCc3ccccc3)=C2)cc1 was read as Shiga inhibitor -3, Pf growth 96h inconclusive, CHX counter -4, SARS PLP yeast -2%, Pf growth 48h 7% and NS1 inh 13%.
Screening CCN1CCN(Cc2coc3ccc(C)cc3c2=O)CC1 returned Shiga inhibitor 38*, CHX counter 27*, SARS PLP yeast 1%, Pf growth 48h 30% and NS1 inh 2%.
Screening Cc1cc(NC(=O)CSc2ccc(F)cc2)no1 returned Shiga inhibitor 30, Pf growth 96h -13%, CHX counter 11, SARS PLP yeast 2% and Pf growth 48h 12%.
`COC(=O)c1ccc(-c2nc3ccccc3o2)cc1` gave Shiga inhibitor 24, Pf growth 96h inconclusive, CHX counter 13*, SARS PLP yeast -2%, Pf growth 48h 91% and NS1 inh -27%.
`COc1ccc(-c2onc(C)c2-c2ccc(C(=O)OC(C)C)o2)c(O)c1` gave Shiga inhibitor -18, Pf growth 96h -9%, CHX counter -6, SARS PLP yeast -20%, Pf growth 48h 1.3µM* and NS1 inh -68%.
